From PubChem BioAssay (NCATS)
Records with an inconclusive call do not appear. Unmarked numbers belong to inactive results. The source made the active and inactive calls. Calls come from the whole dose curve; tested in HEK293 reporter line.

test: qHTS for Inhibitors of the Functional Ribonucleoprotein Complex (vRNP) of Lassa (LASV) Arenavirus: LASV Primary Screen - GLuc reporter signal (AID 1347082); conditions: LASV minigenome vRNP, Gaussia luciferase reporter; series mostly up to 57.5 µM; activity change, negative = inhibition: at the top concentration; note: nearly all actives have a fitted effect of over 60% in size
% is set by controls: 0 for no effect and ±100 for the full control effect; potency is the fitted concentration of half-maximal effect.

| SMILES | activity change, negative = inhibition | Potency |
| --- | --- | --- |
| Cc1ccc(S(=O)(=O)Nc2cc(Cl)ccc2C(=O)Nc2nc(-c3ccccc3)cs2)cc1 | -13.5% |  |
| CC(C)(C)C(O)C(Oc1ccc(Cl)cc1)n1cncn1 (stereo not drawn) | -22% [at 115 µM] |  |
| C[C@@H](N)C(=O)O | -2.64% |  |
| O=C(NO)c1ccccc1 | -15.6% [at 115 µM] |  |
| O=C(O)CCc1ccc(NCc2cccc(Oc3ccccc3)c2)cc1 | 3.33% |  |
| CN1C(=O)CC[C@H]1c1cccnc1 |  | inactive |
| O=C(C=Cc1cccnc1)NCCCCC1CCN(C(=O)c2ccccc2)CC1 |  | 68.5 nM (active) |
| CCOC(CN1C(=O)[C@](CC(=O)Nc2ccc(C)cc2)(NC(=O)Nc2ccc(C)cc2)c2ccccc21)OCC | 27.5% |  |
| CC1(C)Cc2c(-c3ccccc3)c(-c3ccc(Cl)cc3)c(CC(=O)O)n2C1 | -14.6% |  |
| C=CCn1c(=O)c2cnc(Nc3ccc(N4CCN(C)CC4)cc3)nc2n1-c1cccc(C(C)(C)O)n1 |  | 685 nM (active) |
| CN(C)c1ccc(C2Nc3ccc4ccccc4c3C3=C2C(=O)CC(C)(C)C3)cc1Br (stereo not drawn) | -1.51% |  |
| NCCCC(N)(C(=O)O)C(F)F (stereo not drawn) |  | inactive |
| O=c1cc(CN2CCOCC2)occ1OCCCCCSc1ccnc2cc(C(F)(F)F)ccc12 |  | 21700 nM (active) |
| Nc1ccccc1N | -14.8% [at 115 µM] |  |
| C=C1C(=CC=C2CCC[C@]3(C)[C@@H]([C@H](C)C=C[C@H](C)C(C)C)CC[C@@H]23)C[C@@H](O)C[C@@H]1O | 15.2% |  |
| Nc1ccccc1NC(=O)c1ccc(CNc2nccc(-c3cccnc3)n2)cc1 | -27.5% |  |
| CCOC(=O)C(C)Oc1cccc2c(=O)n(CC(=O)Nc3ccc4c(c3)OCCO4)ccc12 (stereo not drawn) |  | inactive |
| O=C1NS(=O)(=O)c2ccccc21 | -0.183% |  |
| CCCCCCCc1ccc(CCc2cccc(O)c2C(=O)O)cc1 | -3.01% |  |
| COc1ccc(C=Cc2cc(OC)c(OC)c(OC)c2)cc1O | -43.7% |  |

| SMILES | activity change, negative = inhibition | Potency |
| --- | --- | --- |
| CCC=CC[C@H]1C(=O)CC[C@@H]1CC(=O)OC | 4.9% |  |
| Cc1ccc(-c2ncn(-c3ccc(Nc4nccc(-c5cccc(N6CCOCC6)c5)n4)cc3)n2)cn1 | -20% |  |
| CCCn1c(=O)c2[nH]c(C34CC5CC3C[C@@H](C5)C4)nc2n(CCC)c1=O | 6.28% |  |
| C#CC(C)(CC)OC(=O)c1ccccc1C(=O)O (stereo not drawn) | -13% |  |
| O=C1C(CCC(O)c2ccc(F)cc2)C(c2ccc(O)cc2)N1c1ccc(F)cc1 (stereo not drawn) | -0.52% |  |
| COc1ccc(CC2SC(=O)NC2=O)cc1C(=O)NCc1ccc(C(F)(F)F)cc1 (stereo not drawn) | -17.1% |  |
| CC(C)(C)C(=O)Oc1ccc2c(c1)nc(NC(=O)c1cccc([N+](=O)[O-])c1)n2CCCO | -0.847% |  |
| Cc1cc(SCc2sc(-c3ccc(C(F)(F)F)cc3)nc2C)ccc1OCC(=O)O | -0.875% |  |
| COc1cc(S(N)(=O)=O)cc(C(=O)O)c1OC | -22.9% |  |
| CCN(CC)CCNC(=O)c1ccc(NC(C)=O)cc1 |  | inactive |
| CN(C)C1CCN(C(=O)c2ccc(NC(=O)Nc3nc(N4CCOCC4)nc(N4CCOCC4)n3)cc2)CC1 |  | 243 nM (active) |
| CS(=O)(=O)Nc1ccc([N+](=O)[O-])cc1Oc1ccccc1 |  | inactive |
| Clc1ccccc1CN1CCc2sccc2C1 |  | inactive |
| COc1ncnc(NS(=O)(=O)c2ccc(N)cc2)c1OC |  | inactive |
| O=c1cc(-c2ccccc2)oc2ccccc12 |  | inactive |
| CC(C)C(C)(C)C(C)(C)C(C)(C)S | 4.92% [at 115 µM] |  |
| CC(C)(c1ccc(O)cc1)c1ccc(O)cc1 | -27.4% [at 115 µM] |  |
| CCCCCCCC(=O)OCC(O)CO (stereo not drawn) | -0.286% |  |
| CCN1CCN(Cc2ccc(-c3cc4c(N[C@H](C)c5ccccc5)ncnc4[nH]3)cc2)CC1 | -29.2% |  |

test: qHTS for Inhibitors of the Functional Ribonucleoprotein Complex (vRNP) of Lassa (LASV) Arenavirus: Viability assay - alamar blue signal for LASV Primary Screen (AID 1347083); conditions: cell viability, alamar blue fluorescence (LASV minigenome counter-screen); series mostly up to 57.5 µM; activity change, negative = reduced viability: at the top concentration; note: nearly all actives have a fitted effect of over 80% in size

| SMILES | activity change, negative = reduced viability | Potency |
| --- | --- | --- |
| Cc1ccc(S(=O)(=O)Nc2cc(Cl)ccc2C(=O)Nc2nc(-c3ccccc3)cs2)cc1 | -5.3% |  |
| CC(C)(C)C(O)C(Oc1ccc(Cl)cc1)n1cncn1 (stereo not drawn) | -6.65% [at 115 µM] |  |
| C[C@@H](N)C(=O)O | 0.165% |  |
| O=C(NO)c1ccccc1 | -12.3% [at 115 µM] |  |
| O=C(O)CCc1ccc(NCc2cccc(Oc3ccccc3)c2)cc1 | -3.68% |  |
| CN1C(=O)CC[C@H]1c1cccnc1 |  | inactive |
| O=C(C=Cc1cccnc1)NCCCCC1CCN(C(=O)c2ccccc2)CC1 |  | 61.1 nM (active) |
| CCOC(CN1C(=O)[C@](CC(=O)Nc2ccc(C)cc2)(NC(=O)Nc2ccc(C)cc2)c2ccccc21)OCC | -24.5% |  |
| CC1(C)Cc2c(-c3ccccc3)c(-c3ccc(Cl)cc3)c(CC(=O)O)n2C1 | -1.45% |  |
| C=CCn1c(=O)c2cnc(Nc3ccc(N4CCN(C)CC4)cc3)nc2n1-c1cccc(C(C)(C)O)n1 |  | 172 nM (active) |
| CN(C)c1ccc(C2Nc3ccc4ccccc4c3C3=C2C(=O)CC(C)(C)C3)cc1Br (stereo not drawn) | -1.74% |  |
| NCCCC(N)(C(=O)O)C(F)F (stereo not drawn) |  | inactive |
| O=c1cc(CN2CCOCC2)occ1OCCCCCSc1ccnc2cc(C(F)(F)F)ccc12 |  | 1930 nM (active) |
| Nc1ccccc1N | -30.7% [at 115 µM] |  |
| C=C1C(=CC=C2CCC[C@]3(C)[C@@H]([C@H](C)C=C[C@H](C)C(C)C)CC[C@@H]23)C[C@@H](O)C[C@@H]1O |  | 13700 nM (active) |
| Nc1ccccc1NC(=O)c1ccc(CNc2nccc(-c3cccnc3)n2)cc1 |  | 6850 nM (active) |
| CCOC(=O)C(C)Oc1cccc2c(=O)n(CC(=O)Nc3ccc4c(c3)OCCO4)ccc12 (stereo not drawn) |  | inactive |
| O=C1NS(=O)(=O)c2ccccc21 | -2.7% |  |
| CCCCCCCc1ccc(CCc2cccc(O)c2C(=O)O)cc1 | -1.66% |  |
| COc1ccc(C=Cc2cc(OC)c(OC)c(OC)c2)cc1O | -103% |  |

| SMILES | activity change, negative = reduced viability | Potency |
| --- | --- | --- |
| CCC=CC[C@H]1C(=O)CC[C@@H]1CC(=O)OC | 12.8% |  |
| Cc1ccc(-c2ncn(-c3ccc(Nc4nccc(-c5cccc(N6CCOCC6)c5)n4)cc3)n2)cn1 |  | 485 nM (active) |
| CCCn1c(=O)c2[nH]c(C34CC5CC3C[C@@H](C5)C4)nc2n(CCC)c1=O | 3.89% |  |
| C#CC(C)(CC)OC(=O)c1ccccc1C(=O)O (stereo not drawn) | 3.97% |  |
| O=C1C(CCC(O)c2ccc(F)cc2)C(c2ccc(O)cc2)N1c1ccc(F)cc1 (stereo not drawn) | -1.14% |  |
| COc1ccc(CC2SC(=O)NC2=O)cc1C(=O)NCc1ccc(C(F)(F)F)cc1 (stereo not drawn) | -11.6% |  |
| CC(C)(C)C(=O)Oc1ccc2c(c1)nc(NC(=O)c1cccc([N+](=O)[O-])c1)n2CCCO | 0.139% |  |
| Cc1cc(SCc2sc(-c3ccc(C(F)(F)F)cc3)nc2C)ccc1OCC(=O)O | -1.89% |  |
| COc1cc(S(N)(=O)=O)cc(C(=O)O)c1OC | 1.47% |  |
| CCN(CC)CCNC(=O)c1ccc(NC(C)=O)cc1 |  | inactive |
| CN(C)C1CCN(C(=O)c2ccc(NC(=O)Nc3nc(N4CCOCC4)nc(N4CCOCC4)n3)cc2)CC1 |  | 68.5 nM (active) |
| CS(=O)(=O)Nc1ccc([N+](=O)[O-])cc1Oc1ccccc1 |  | inactive |
| Clc1ccccc1CN1CCc2sccc2C1 |  | inactive |
| COc1ncnc(NS(=O)(=O)c2ccc(N)cc2)c1OC |  | inactive |
| O=c1cc(-c2ccccc2)oc2ccccc12 |  | inactive |
| CC(C)C(C)(C)C(C)(C)C(C)(C)S | 8.77% [at 115 µM] |  |
| CC(C)(c1ccc(O)cc1)c1ccc(O)cc1 | 13.8% [at 115 µM] |  |
| CCCCCCCC(=O)OCC(O)CO (stereo not drawn) | -5.18% |  |
| CCN1CCN(Cc2ccc(-c3cc4c(N[C@H](C)c5ccccc5)ncnc4[nH]3)cc2)CC1 |  | 7.7 nM (active) |
